Assay outcomes from PubChem.
aSyn rescue: qHTS of alpha-syn Inhibitors | AID 652106, 2013 | Yeast expressing alpha-synuclein, growth rescue, BacTiter-Glo, 24 h | 370,000 compounds, 0.14% hits | Potency, µM (titrated, usually from 46.1 µM), for the others: at the highest dose growth rescue (activation), hits mostly activators; further: % of control where 0% means no effect; nearly all actives have a fitted effect of over 65% in size
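Screening used galactose-induced yeast with toxic alpha-synuclein levels, exposed to compound for 24 hr at 30 deg C. Cell growth, read with BacTiter-Glo luminescence, gave the measured signal.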
TDP-43 yeast inh: qHTS of TDP-43 Inhibitors | TDP-43 expressing yeast growth rescue, BacTiter-Glo, 24 h | Potency, µM (top dose mostly 46.1 µM), for inactives: at the top dose growth rescue (activation), actives largely listed as activators | 410,000 compounds, 1.8% hits | AID 652104, 2013; further: % of control where 0% means no effect; nearly all actives have a fitted effect of over 50% in size
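Galactose-induced TDP-43 yeast, OD600=0.02, compound pinned; 24 hr, 30 deg C; BacTiter-Glo luminescence for growth. Inhibitors of TDP-43 toxicity read as activators.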
FUS suppressor: qHTS for Suppressors of FUS Proteinopathy: Primary screen using FUS-linked yeast assay | S. cerevisiae FUS-expressing, growth rescue, OD600, 24 h | Potency, µM (series often up to 76.6 µM), actives largely listed as activators | 390,000 compounds, 0.24% hits | AID 1347120, 2019;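 further: plate controls were DMSO vehicle for no effect and reference control for full effect; nearly all actives have a fitted effect of over 55% in size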
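Absorbance at 600 nm, taken 24hr after compound addition, measured rescue of FUS-yeast growth at 30C. Induction used 2% galactose with seeding at OD 0.005. Controls: CP55940 from 92uM final, DMSO only.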
Abeta yeast res: qHTS for compounds that reverse cellular toxicity of Amyloid beta (A-beta) peptide in yeast: Primary Screen; yeast expressing A-beta42, growth rescue, OD600, 48 h; response scale: 0% DMSO, 100% iron-clioquinol control; Potency, µM (titrated, usually from 46.1 µM), hits mostly activators; 410,000 compounds, 0.063% hits; AID 1347071, 2019; further: nearly all actives have a fitted effect of over 55% in size
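Yeast growth medium received pinned compounds, then yeast cells expressing toxic A-beta were added; plates incubated at 30 C for 48 hr. Growth read as absorbance at 600 nm, normalized to DMSO and equimolar FeCl3 plus clioquinol controls.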
Mito fusion yeast: qHTS Assay for Small Molecule Inhibitors of Mitochondrial Division or Activators of Mitochondrial Fusion. Potency, µM (series often up to 46.1 µM), for inactives: at the top dose growth rescue (activation), hits mostly activators. 320,000 compounds, 0.23% hits. S. cerevisiae fusion-defective mutant growth rescue, CellTiterGlo 48 h; further: % of control where 0% means no effect; nearly all actives have a fitted effect of over 45% in size
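Temperature-sensitive fusion-defective S. cerevisiae (e.g. fzo1-1, mgm1-5) were grown with compound in YPEG medium (3% ethanol, 3% glycerol) for 48 hours at 37C. Growth rescue was measured as viability by CellTiterGlo luminescence after 10 minutes at ambient.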
Active calls of the source: *; i = inactive; ? = inconclusive; nt = no result given. In the library only some 2.2% were active in any assay of this set; here they are far more common. The call rests on the fitted dose curve; in most records, active means well fitted curve in the direction sought with a large enough effect; inconclusive means small, poorly fitted or top-dose-only effect, or another doubt; inactive means no such curve, though single readings can be large; an effect the other way counts as inactive or inconclusive. Potency means the concentration at half of the fitted maximal effect.

SMILES | aSyn rescue | TDP-43 yeast inh | FUS suppressor | Abeta yeast res | Mito fusion yeast
COc1cc(OC)cc(C(=O)NCCc2csc(-c3ccc(C(F)(F)F)cc3)n2)c1 | nt | 17.8µM* | i | i | nt
COc1ccccc1N1CCN(C(=O)c2ccc3[nH]c(C)c(C)c3c2)CC1 | 14.6% | 19.4% | ? | nt | 2.1%
COc1ccc(N2C(=O)Cc3cc(OC)c(OC)cc3C2c2ccc(F)cc2)cc1 (configuration not stated) | nt | 17.0% | i | i | nt
CS(=O)(=O)c1nc2ccccc2n1Cc1ccccc1 | 6.0% | 14.0% | i | i | 3.5%
O=C(Nc1cccc(C(F)(F)F)c1)C1Cc2c(-c3ccc(Cl)cc3)ccnc2O1 (configuration not stated) | ? | 20µM* | i | i | nt
CNC(=O)c1c(NC(=O)/C=C/c2ccccc2)sc2c1CCC2 | -29.9% | 17.8µM* | i | i | nt
Cc1cc(NC(=O)CCC(=O)N(CC(=O)NC2CCCC2)c2ccc(C)c(F)c2)no1 | -0.7% | -8.8% | i | i | 1.8%
CCCCCC(=O)NC1CCCCN(Cc2ccc(C)cc2)C1=O (configuration not stated) | nt | nt | i | nt | nt
Cc1ccc(S(=O)(=O)N2CCN(C(=O)Cc3ccccc3)CC2)cc1C | -0.6% | 22.4% | i | i | -0.8%
CC(C)(O)c1cc2ccc(C#Cc3ccsc3)cc2c(=O)o1 | 0.6% | 25.1µM* | i | i | ?
COc1ccc(Cc2nnc(SCc3ccc([N+](=O)[O-])cc3)o2)cc1 | 6.5% | 17.8µM* | i | i | -8.2%
COc1ccc(N(C(=O)c2snc(C(N)=O)c2N)C(C(=O)NC2CCCC2)c2ccc3ncccc3c2)cc1 (configuration not stated) | -5.0% | -19.8% | 28.2µM* | i | 5.5%
N#Cc1c(N)nc2c(c1-c1ccc(Br)s1)CCCC2 | -1.8% | 11.5% | nt | i | -9.2%
O=C(NCc1cccs1)c1cccc2c(-c3cccnc3)coc12 | 2.6% | 17.8µM* | i | i | nt
CCN1C(=NCCN2CCOCC2)N[C@@H](CCc2ccccc2)C(C(=O)OC)=C1C | nt | nt | nt | nt | -3.0%
O=C(COC(=O)c1c2ccccc2cc2ccccc12)NCC(F)(F)F | 18.1% | 15.8µM* | nt | i | 10.5%
CCc1nn2c(=O)cc(COC(=O)c3ccco3)nc2s1 | nt | -10.4% | i | i | nt
COc1cc(O)c([C@@H](CC(=O)N2CC(C)CC(C)C2)c2ccc3c(c2)OCO3)c(OC)c1 (some centres not stated) | nt | nt | 25.1µM* | nt | nt
CCOC(=O)[C@@H]1[C@H]2COc3ccccc3[C@H]2N2C(=O)N(c3ccc(Cl)cc3)C(=O)[C@]12C | -6.1% | 35.5µM* | ? | i | -19.5%
Cc1cccc(N2CCN(C(=O)c3ccc4c(c3)N(Cc3cccc(Cl)c3)C(=O)c3ccccc3S4=O)CC2)c1C (configuration not stated) | nt | -7.6% | ? | i | nt
COC(=O)c1ccc(NC(=O)c2ccccc2OCC(=O)Nc2ccc(Br)cc2)cc1 | -2.0% | nt | nt | nt | nt
CCCCN=Cc1sc2ccc(OCC)cc2c1O | 4.7% | 15.8µM* | i | i | -0.4%
C#CCOC(=O)Nc1cccn(Cc2c(Cl)cccc2Cl)c1=O | -7.6% | 11.2µM* | i | i | -1.7%
COc1ccc(C(C)NC(=S)NCc2ccc(F)cc2)cc1 (configuration not stated) | 0.3% | ? | i | 11.2µM* | 8.7%
N/C(=N\OC(=O)c1ccccc1)c1cccnc1 | -7.7% | 15.6% | i | i | -3.0%
SMILES | aSyn rescue | TDP-43 yeast inh | FUS suppressor | Abeta yeast res | Mito fusion yeast
O=C(c1ccc(COc2ccccc2)o1)N1CCN(S(=O)(=O)c2ccccc2Cl)CC1 | 0.5% | 15.8µM* | i | i | ?
S=C(NCCc1cccc(Cl)c1)NCc1ccccc1 | nt | nt | nt | nt | -3.0%
O=C(c1cc2ccccc2cc1O)N1CCN(c2ccccc2O)CC1 | 21.3% | -24.6% | i | ? | -0.6%
CCN(c1cccc(C)c1)S(=O)(=O)c1cc2c3c(c1)CCN3C(=O)CC2 | 3.7% | -10.8% | i | i | 9.8%
COc1cccc(NC(=O)c2cnn(-c3ccccc3)c2C)c1 | 3.3% | 20µM* | i | i | -7.6%
N#Cc1cc(-c2ccccc2)[nH]c1-c1nccc2ccccc12 | 6.3% | 11.2µM* | i | i | -12.9%
COc1ccc(C2CC(c3cccs3)=NN2c2ccc(C=O)cc2)cc1 (configuration not stated) | -0.2% | 5.9% | nt | i | 22.4µM*
O=C(CCn1c(=O)c2cccn2c2cccnc21)N1CCN(c2ccc(F)cc2)CC1 | nt | 12.6µM* | i | i | nt
CC(Oc1ccc(Cl)cc1Cl)C(=O)Nc1ccc(N2CCN(C)CC2)cc1 (configuration not stated) | 2.8% | 1.6% | i | i | 0.3%
Cc1c2ccncc2cc2c1[nH]c1ccccc12 | 10µM* | -1.2% | i | i | nt
Cc1ccc(CC2CC(=O)N(CCc3ccc4c(c3)OCO4)C2=O)cc1 (configuration not stated) | 5.0% | 28.0% | i | i | 1.7%
CCOc1ccc(N2C(=O)CC(N3CCN(c4ccc(Cl)cc4)CC3)C2=O)cc1 (configuration not stated) | -15.3% | 14.1µM* | i | i | -1.4%
Cc1ccc(-c2ccc(/C=C(\C#N)C(N)=S)n2C)cc1 | -5.0% | 0.0% | i | i | -4.3%
COc1cccc(-c2nc(Oc3cccc(C)c3C)c3ccccc3n2)c1O | 10.6% | 4.9% | i | i | -0.8%
CCC(C(=O)NCCc1cc(OC)ccc1OC)n1nc(C)c2c(C)n(-c3ccccc3)nc2c1=O (configuration not stated) | nt | 2.1% | i | i | nt
Cc1ccc(CCNC(=O)c2cc3c(=O)n(C)c4ccccc4c3n2C)cc1 | nt | 13.5% | i | i | nt
CC(C)COc1ccc(N)cc1OCC(C)C | -1.6% | 11.2µM* | ? | i | 5.4%
O=C1Cc2ccccc2Sc2ccc(O)cc21 | -7.5% | 0.0% | i | i | 14.1µM*
Cc1nn(-c2ccccc2)c(OC(=O)c2cccs2)c1S(=O)(=O)c1ccc([N+](=O)[O-])cc1 | -2.2% | -31.5% | 39.8µM* | i | -3.2%
C=CCN(CC=C)C(=S)NC(=O)c1ccc(C)c(Br)c1 | 14.1µM* | ? | nt | i | ?
CSc1nc(Cl)cc(Nc2ccccc2N)n1 | 8.9% | 10µM* | i | i | -26.0%
COc1ccc(OCC(=O)NCc2ccc(Cl)cc2)cc1 | 19.9% | 27.9% | i | i | -0.8%
COc1cc(C(=O)Oc2ccc3ccc(O)cc3c2)cc(OC)c1OC | -15.7% | 25.7% | i | i | 0.8%
CCC(C)[C@H](NC(=O)OC(C)(C)C)C(=O)N/N=C/C1=Cc2ccccc2OC1 (some centres not stated) | 0.0% | -18.9% | 28.2µM* | i | -4.3%
Cc1ccc(NC(=O)C2CCN(S(=O)(=O)c3c(C)noc3C)CC2)c(C)c1 | nt | 14.7% | i | i | nt
Cc1ccc(Sc2ccc(NC(=O)CCl)cc2)c(C)c1 | 16.3% | 11.2µM* | i | ? | 12.8%
COc1cc(CN2C(=O)C(C)ON=C2c2ncccc2C)cc(OC)c1 (configuration not stated) | 10.7% | -13.8% | i | i | nt
